The source of these data is PubChem BioAssay.

Experiment [1] can be described thus: antimalarial activity against Dd2 strain (AID 2302;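 active means growth inhibition above 50% at the single 2 µM test dose, taken to imply half-maximal potency below 2 µM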;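 further: 0% = DMSO untreated growth and 100% = chloroquine plus artemisinin killed control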). As to conditions: P. falciparum Dd2 in RBCs, LDH growth readout, 72 h; at 2 µM; active compounds read high.
Experiment [2] is described as follows: human hepatoma cell viability loss – ATP luminescence, cytotoxicity control for P. falciparum antimalarial project, primary screen (AID 2303;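 active means inhibition above 50%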;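 further: 0% = DMSO wells and 100% = digitonin-killed cells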). As to conditions: HepG2 viability, 24-48 h, at 10 µM, active compounds read high.
For experiment [3], the target named is L-lactate dehydrogenase (Plasmodium falciparum (isolate CDC / Honduras)) (UniProt Q27743). The experiment in a line: PfLDH activity inhibition – cell lysate, 3D7 strain, counter-screen for P. falciparum growth inhibition project (AID 2304).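 Further: 0% = vehicle and 100% = reference inhibitor.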 As to conditions: P. falciparum 3D7 crude extract, LDH APAD/NBT absorbance; at 2 µM; active compounds read high.
L-lactate dehydrogenase (Plasmodium falciparum (isolate CDC / Honduras)), sequence (Q27743 whole entry, looked up): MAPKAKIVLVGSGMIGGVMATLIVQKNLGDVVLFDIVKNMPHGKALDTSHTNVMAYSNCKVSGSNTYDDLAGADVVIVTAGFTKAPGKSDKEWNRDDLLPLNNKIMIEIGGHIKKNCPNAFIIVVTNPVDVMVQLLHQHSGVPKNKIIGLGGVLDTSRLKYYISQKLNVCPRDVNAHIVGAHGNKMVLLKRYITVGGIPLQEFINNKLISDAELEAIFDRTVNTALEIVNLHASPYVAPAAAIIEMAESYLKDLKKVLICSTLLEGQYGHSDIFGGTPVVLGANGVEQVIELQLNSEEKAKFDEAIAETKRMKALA
Experiment [4] in a line: inhibition of 3D7 malaria parasite growth – strain 3D7 (AID 2306).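 Further: 0% = DMSO wells and 100% = chloroquine plus artemisinin control wells.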 Conditions: P. falciparum 3D7 erythrocytic growth, LDH absorbance, 72 h; at 2 µM; active compounds read high.
Experiment [5] has as its target Calcium-dependent protein kinase 1 (Plasmodium falciparum (isolate 3D7)) (UniProt P62344). The experiment is described as follows: PfCDPK1 kinase inhibitors, biochemical, TCAMS library (AID 1159585; cut-off not given, nearly all actives have IC50 up to about 0.98 µM;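 further: inhibitors leave more ATP so luminescence rises with inhibition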). Conditions: recombinant PfCDPK1, Kinase-Glo ATP depletion luminescence.
Experiment [6] has as its target Plasmodium falciparum protein kinase 6 (PK6, PF3D7_1337100) (UniProt Q8IDW1). The experiment in a line: PfPK6 kinase inhibitors, biochemical, TCAMS library (AID 1159586). As to conditions: recombinant PfPK6, Kinase-Glo ATP depletion luminescence. Background: Kinase-Glo reads ATP consumption through a luciferase reaction.
Experiment [7] addresses Protein kinase 7 (PK7), Plasmodium falciparum 3D7 (PF3D7_0213400) (UniProt Q7YTF7). The experiment is described as follows: inhibition of Plasmodium PK7 catalytic activity – biochemical, TCAMS antimalarial set, Kinase-Glo luminescence (AID 1159587). As to conditions: recombinant PfPK7, Kinase-Glo ATP depletion luminescence.
Experiment [8] has as its target Calcium-dependent protein kinase 4 (Plasmodium falciparum (isolate 3D7)) (UniProt Q8IBS5). The experiment is described as follows: PfCDPK4 kinase inhibitors, biochemical, TCAMS library (AID 1159588; cut-off not given, nearly all actives have IC50 up to about 0.91 µM). Conditions: recombinant PfCDPK4, Kinase-Glo ATP depletion luminescence.

Values without a mark were called inactive. For some of these results: Measured potencies and affinities stand elsewhere. Active and inactive are the calls of the source. Unless noted, how the calls were made is not given here.

Plasmodium falciparum protein kinase 6 (PK6, PF3D7_1337100), sequence (Q8IDW1 1-305): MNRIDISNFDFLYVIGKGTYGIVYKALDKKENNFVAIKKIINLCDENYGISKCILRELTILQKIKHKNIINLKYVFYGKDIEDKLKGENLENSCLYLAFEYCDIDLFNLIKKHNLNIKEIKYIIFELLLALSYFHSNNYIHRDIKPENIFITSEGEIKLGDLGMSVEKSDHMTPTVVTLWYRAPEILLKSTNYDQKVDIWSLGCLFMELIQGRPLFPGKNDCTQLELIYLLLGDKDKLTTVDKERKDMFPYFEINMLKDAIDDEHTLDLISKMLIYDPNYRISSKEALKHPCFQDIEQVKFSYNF
Calcium-dependent protein kinase 4 (Plasmodium falciparum (isolate 3D7)), sequence (Q8IBS5 whole entry, looked up): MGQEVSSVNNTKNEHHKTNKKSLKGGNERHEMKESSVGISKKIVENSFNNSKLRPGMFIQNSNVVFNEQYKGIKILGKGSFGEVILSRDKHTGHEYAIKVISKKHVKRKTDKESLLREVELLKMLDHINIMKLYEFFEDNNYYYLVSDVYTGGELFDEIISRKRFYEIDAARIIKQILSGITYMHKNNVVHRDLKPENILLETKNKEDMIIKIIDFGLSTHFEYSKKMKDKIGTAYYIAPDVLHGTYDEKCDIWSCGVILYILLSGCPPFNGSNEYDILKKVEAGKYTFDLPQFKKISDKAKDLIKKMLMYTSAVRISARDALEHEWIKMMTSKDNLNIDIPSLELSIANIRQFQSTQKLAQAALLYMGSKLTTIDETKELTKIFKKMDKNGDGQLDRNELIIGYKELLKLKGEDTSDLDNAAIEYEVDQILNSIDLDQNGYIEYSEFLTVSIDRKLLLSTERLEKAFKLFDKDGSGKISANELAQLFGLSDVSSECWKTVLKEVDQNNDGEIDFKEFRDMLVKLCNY
Protein kinase 7 (PK7), Plasmodium falciparum 3D7 (PF3D7_0213400), sequence (Q7YTF7 1-343): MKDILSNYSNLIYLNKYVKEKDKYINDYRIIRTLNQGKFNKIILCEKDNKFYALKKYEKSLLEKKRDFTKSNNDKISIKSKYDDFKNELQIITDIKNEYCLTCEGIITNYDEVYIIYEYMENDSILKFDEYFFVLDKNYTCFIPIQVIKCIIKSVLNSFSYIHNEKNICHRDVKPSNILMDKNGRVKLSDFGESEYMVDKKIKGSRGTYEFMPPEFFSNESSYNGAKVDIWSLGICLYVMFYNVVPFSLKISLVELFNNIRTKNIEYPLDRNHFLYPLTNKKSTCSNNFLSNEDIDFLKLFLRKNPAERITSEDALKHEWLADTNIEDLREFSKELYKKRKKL
Calcium-dependent protein kinase 1 (Plasmodium falciparum (isolate 3D7)), sequence (P62344 whole entry, looked up): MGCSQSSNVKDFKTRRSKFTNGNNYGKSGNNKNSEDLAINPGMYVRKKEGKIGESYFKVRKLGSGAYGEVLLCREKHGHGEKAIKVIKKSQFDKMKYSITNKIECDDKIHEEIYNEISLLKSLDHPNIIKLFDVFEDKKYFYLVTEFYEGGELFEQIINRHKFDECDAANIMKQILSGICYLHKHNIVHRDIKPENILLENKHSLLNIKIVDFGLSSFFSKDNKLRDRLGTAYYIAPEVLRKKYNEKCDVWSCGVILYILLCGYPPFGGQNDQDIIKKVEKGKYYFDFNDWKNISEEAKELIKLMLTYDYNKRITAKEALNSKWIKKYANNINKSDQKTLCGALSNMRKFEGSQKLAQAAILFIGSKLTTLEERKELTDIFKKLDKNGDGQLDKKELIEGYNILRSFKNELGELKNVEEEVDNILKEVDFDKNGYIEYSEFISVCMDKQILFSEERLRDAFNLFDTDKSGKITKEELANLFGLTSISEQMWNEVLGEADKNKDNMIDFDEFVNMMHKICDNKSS

Consider `c1cncc(CN2CCN(Cc3ccc(-c4ccc(-c5nc6ccccc6[nH]5)s4)cc3)CC2)c1`, for which the growth inhibition in experiment [1] is 34%; in experiment [4], 97% (active). The results for the inhibition in experiment [2] and in experiment [3] were 32% and 6%, respectively. In addition, the outcome in experiment [5], in experiment [6], in experiment [7] and in experiment [8] was inactive.

`CCCN(CC1CC1)c1ncc(-c2cccc(CNCCC3CCCN3C)c2)cn1` (stereo not given): the growth inhibition is 43% in experiment [1] and 98% (active) in experiment [4]. Also, the results for the inhibition in experiment [2] and in experiment [3] were 77% (active) and 7%, respectively. The result in experiment [5], in experiment [6], in experiment [7] and in experiment [8] was inactive.

Take `O=C(Cn1c(SCc2cccc(F)c2F)cc(=O)c2ccccc21)N(CCN1CCCCC1)Cc1ccc(-c2ccc(C(F)(F)F)cc2)cc1`: the figures for the growth inhibition in experiment [1] and in experiment [4] were 82% (active) and 99% (active), respectively. The inhibition (usually the relative decrease from the control value, in per cent) in experiment [2] is 41%; in experiment [3], -1%. Besides, the result in experiment [5], in experiment [6], in experiment [7] and in experiment [8] was inactive.

For the compound `O=C(NC1CCN(c2ccnc3cc(Cl)ccc23)C1)c1cccc(F)c1` (stereo not given), the growth inhibition in experiment [1] is 98% (active); in experiment [4], 95% (active). Moreover, the inhibition in experiment [2] was 30%; in experiment [3], 1%. Also, the result in experiment [5], in experiment [6], in experiment [7] and in experiment [8] was inactive.

As to `CCCOc1ccc(-c2nonc2NC(=O)c2ccccc2OC)cc1OCCC`, the growth inhibition is 82% (active) in experiment [1] and 98% (active) in experiment [4]. Besides, the inhibition was 23% in experiment [2] and -1% in experiment [3]. The result in experiment [5], in experiment [6], in experiment [7] and in experiment [8] was inactive.

Take `COc1cc2c(cc1OC)CN(CCc1ccc(NC(=O)c3cc4cc(OC(F)(F)F)ccc4[nH]3)cc1)CC2`: the figures for the growth inhibition in experiment [1] and in experiment [4] were 20% and 99% (active), respectively. In addition, the inhibition is 36% in experiment [2] and -3% in experiment [3]. Besides, the result in experiment [5], in experiment [6], in experiment [7] and in experiment [8] was inactive.

In the case of `Cc1cc(N[C@@H](Cc2ccccc2)C(=O)NCc2cccs2)nc(Nc2ccccc2)n1`, the growth inhibition in experiment [1] was 36%; in experiment [4] it was 96% (active). Besides, the inhibition in experiment [2] was 3%; in experiment [3], -2%. Also, the result in experiment [5], in experiment [6], in experiment [7] and in experiment [8] was inactive.

`Cc1cc(NN=Cc2ccccc2)c2cc(C(F)(F)F)ccc2n1`: the growth inhibition in experiment [1] was 97% (active); in experiment [4], 101% (active). In addition, the figures for the inhibition in experiment [2] and in experiment [3] were 30% and -6%, respectively. Further, the result in experiment [5], in experiment [6], in experiment [7] and in experiment [8] was inactive.

As to `CN(C)CCNC(=O)c1cc2c(-c3ccc(Cl)cc3)nn(C)c2s1`, the growth inhibition in experiment [1] is 81% (active); in experiment [4] it was 98% (active). Further, the values for the inhibition in experiment [2] and in experiment [3] were 18% and -1%, respectively. The result in experiment [5], in experiment [6], in experiment [7] and in experiment [8] was inactive.

As for `CC1CCCN(S(=O)(=O)c2cc(Br)cc3c2N(C(=O)C2CC2)CC3)C1` (stereo not given), the growth inhibition in experiment [1] was 70% (active); in experiment [4] it was 83% (active). The inhibition in experiment [2] was -14%; in experiment [3], -3%. In addition, the result in experiment [5], in experiment [6], in experiment [7] and in experiment [8] was inactive.

Regarding `OCCNc1nc(Nc2ccccc2)nc2ccccc12`, the growth inhibition in experiment [1] is 61% (active); in experiment [4] it was 93% (active). Also, the inhibition in experiment [2] and in experiment [3] was 5% in each case. Moreover, the result in experiment [5], in experiment [6], in experiment [7] and in experiment [8] was inactive.

In the case of `CC(C)CC(NC(=O)c1cccc(OCCN2CCOCC2)c1)C(=O)NC(/C=N/NC(=O)c1ccccc1)CCc1ccccc1` (stereo not given), the growth inhibition in experiment [1] was 88% (active); in experiment [4] it was 96% (active). Also, the inhibition in experiment [2] was -5%; in experiment [3], -9%. Also, the outcome in experiment [5], in experiment [6], in experiment [7] and in experiment [8] was inactive.

Regarding `O=C(/C=C/c1ccc(Cl)c(Cl)c1)NCCCCCN1CCCN(C(=O)Nc2ccc(Cl)c(C(F)(F)F)c2)CC1`, the growth inhibition in experiment [1] is 16%; in experiment [4] it was 102% (active). Further, the inhibition is 35% in experiment [2] and 4% in experiment [3]. Also, the outcome in experiment [5], in experiment [6], in experiment [7] and in experiment [8] was inactive.

Turning to `O=C(N1CCN(c2ccc(C(F)(F)F)cc2[N+](=O)[O-])CC1)C(Cl)(Cl)Cl`, the growth inhibition is 99% (active) in experiment [1] and 101% (active) in experiment [4]. Further, the figures for the inhibition in experiment [2] and in experiment [3] were 29% and 0%, respectively. Also, the outcome in experiment [5], in experiment [6], in experiment [7] and in experiment [8] was inactive.

In the case of `Cc1cc(-c2ccc(CN3Cc4ccccc4C3)cc2)ccc1S(=O)(=O)NCCN1CCCC1`, the values for the growth inhibition in experiment [1] and in experiment [4] were 10% and 94% (active), respectively. Besides, the values for the inhibition in experiment [2] and in experiment [3] were 49% and -4%, respectively. Besides, the result in experiment [5], in experiment [6], in experiment [7] and in experiment [8] was inactive.

Take `Cc1ccc(NC(=O)c2cccc(CN3CCCN(Cc4cccc(O)c4)CC3)c2)cc1C`: the figures for the growth inhibition in experiment [1] and in experiment [4] were 31% and 95% (active), respectively. Further, the inhibition was 19% in experiment [2] and 1% in experiment [3]. The result in experiment [5], in experiment [6], in experiment [7] and in experiment [8] was inactive.

With `CCc1nc(N)nc(N)c1-c1ccc(C(C)C)cc1`, the growth inhibition was -4% in experiment [1] and 92% (active) in experiment [4]. Further, the values for the inhibition in experiment [2] and in experiment [3] were 3% and 1%, respectively. The outcome in experiment [5], in experiment [6], in experiment [7] and in experiment [8] was inactive.

`CC(C)CCNC(=O)C1Cc2c([nH]c3ccc(Br)cc23)C2(CCN(CCc3ccccc3)CC2)N1` (stereo not given): the growth inhibition is 61% (active) in experiment [1] and 101% (active) in experiment [4]. The inhibition in experiment [2] was 25%; in experiment [3], 2%. In addition, the outcome in experiment [5], in experiment [6], in experiment [7] and in experiment [8] was inactive.

`COCCNCc1cccc(-c2cccc(CNC3CCN(Cc4ccccc4)CC3)c2)c1`: the values for the growth inhibition in experiment [1] and in experiment [4] were 99% (active) and 101% (active), respectively. Further, the inhibition in experiment [2] was 28%; in experiment [3] it was -4%. Further, the outcome in experiment [5], in experiment [6], in experiment [7] and in experiment [8] was inactive.

Turning to `COCCNCC(O)Cn1c2ccc(Cl)cc2c2cc(Cl)ccc21` (stereo not given), the growth inhibition in experiment [1] is 74% (active); in experiment [4] it was 95% (active). The results for the inhibition in experiment [2] and in experiment [3] were 15% and 0%, respectively. In addition, the result in experiment [5], in experiment [6], in experiment [7] and in experiment [8] was inactive.
